Values joined by “and” are separate entries in the source; they are usually repeats but may differ in a detail not shown here. Equal values may be shown once. Results filed as inconclusive are left out. Where a structure was tested more than once in an assay, its records may differ in their call. Active and inactive are the calls of the source. Calls follow the shape of the dose curve; as a rule, active = well fitted cell-killing curve with a large enough effect in the repeat runs; inconclusive = weak or mixed curves; inactive = no such curve, though single readings can be large or run the other way.
Test: qHTS assay for identifying genotoxic compounds that show differential cytotoxicity against isogenic chicken DT40 cell lines with known DNA damage response pathways - Rad54/Ku70 mutant cell line (AID 743015); also: nearly all actives have a fitted effect of over 60% in size
Conditions: DT40 Rad54/Ku70 mutant viability, CellTiter-Glo, 40 h; series mostly up to 66.8 µM; activity change, negative = cytotoxicity: at the top concentration
Source text: National Center for Advancing Translational Sciences [NCATS]
NIH Chemical Genomics Center [NCGC]
U.S. Environmental Protection Agency [EPA]
National Institutes of Environmental Health Sciences [NIEHS]
National Toxicology Program [NTP]
U.S. Food and Drug Administration [FDA]
DNA repair pathways play a critical role in cellular homeostasis by repairing DNA damage induced by endogenous processes and xenobiotics. Isogenic chicken DT40 cell lines deficient in different DNA repair pathways can be used to identify genotoxic compounds and aid in characterizing the nature of the DNA damage induced. Two DNA repair-deficient cell lines with disrupted genes, Rad54/Ku70 or Rev3, were used to screen the Tox21 10K compound library. Possible genotoxicity was based on the presence of a significant increase in cytotoxicity in one or more of the DNA repair-deficient cell lines compared to that observed in the parental DNA repair-proficient cell line. CellTiter Glo viability assay (Promega, Madison, WI) was used to measure cell viability in these cells after compound treatment. This assay includes the data from the Rad54/Ku70 mutant cell line.
Tox21 Assay Protocol Summary:
300 DT40 mutant cells in 5 uL/well were dispensed into white, solid-bottom 1536-well plates using a Multidrop Combi (ThermoFisher Scientific, Waltham, MA) dispenser. After the assay plates were incubated at 37 C/5% CO2 for approximately 0.5 hour, 23 nL of compounds dissolved in DMSO, positive controls or DMSO only was transferred into the assay plate by a pintool work station (Kalypsys, San Diego, CA). The assay plates were incubated at 37 C/5% CO2 for 40 hours. After 5 uL per well of CellTiter-Glo reagent was added into each well of the assay plates, the plates were incubated for 30 min at room temperature and the luminescence intensity of the plates was measured using a ViewLux (PerkinElmer, Shelton, CT) plate reader.
% is scaled to controls: 0 for no effect and ±100 for the full control effect; potency is read from the fitted curve at half-maximal effect.

Row | SMILES | Potency | activity change, negative = cytotoxicity
1 | C#C[C@]1(O)CC[C@H]2[C@@H]3CCC4=Cc5oncc5C[C@]4(C)[C@H]3CC[C@@]21C | 13.7 µM (active) | –
2 | CCC(C)c1ccccc1O (stereo not given) | inactive | –
3 | CCC(C)CO (stereo not given) | – | -0.156% [at 95.1 µM] (inactive)
4 | O=C(c1ccc(OCCN2CCCCC2)cc1)c1c(-c2ccc(O)cc2)sc2cc(O)ccc12 | 7.5 µM (active) and 9.7 µM (active) and 1.37 µM (active) | –
5 | O=C(Nc1ccc(Cl)cc1)Nc1ccc(Cl)c(Cl)c1 | 2.66 µM (active) and 5.42 µM (active) and 2.17 µM (active) | –
6 | CC(C)Oc1ccc2c(=O)c(-c3ccccc3)coc2c1 | 9.44 µM (active) | –
7 | O=CCc1ccccc1 | inactive and 54.5 µM (active) | –
8 | CC(=O)C1(C)CC2=C(CCCC2(C)C)CC1C (stereo not given) | inactive and 54.5 µM (active) | –
9 | C#C[C@]1(O)CC[C@H]2[C@@H]3CCc4cc(OC)ccc4[C@H]3CC[C@@]21C | 6.68 µM (active) and 6.86 µM (active) | –
10 | CC(=O)c1ccccn1 | inactive | –
11 | OC[C@H]1O[C@@H]2O[C@H]3[C@H](O)[C@@H](O)[C@@H](O[C@H]4[C@H](O)[C@@H](O)[C@@H](O[C@H]5[C@H](O)[C@@H](O)[C@@H](O[C@H]6[C@H](O)[C@@H](O)[C@@H](O[C@H]7[C@H](O)[C@@H](O)[C@@H](O[C@H]8[C@H](O)[C@@H](O)[C@@H](O[C@H]1[C@H](O)[C@H]2O)O[C@@H]8CO)O[C@@H]7CO)O[C@@H]6CO)O[C@@H]5CO)O[C@@H]4CO)O[C@@H]3CO | inactive | –
12 | CC(C)=CCC/C(C)=C\CO | – | -7.09% [at 95.1 µM] (inactive)
13 | Oc1ccc(O)cc1 | 26.6 µM (active) and 13.6 µM (active) and 54.5 µM (active) | –
14 | c1ccncc1 | inactive | –
15 | NNc1ccc(C(=O)O)cc1 | inactive | –
16 | CCCCNS(=O)(=O)c1ccccc1 | inactive | –
17 | OC(CCl)CCl | inactive | –
18 | COc1c(Cl)c(Cl)c(Cl)c(Cl)c1Cl | inactive | –
19 | O=C(/C=C/C=C/c1ccc2c(c1)OCO2)N1CCCCC1 | 61.3 µM (active) | –
20 | C=C(C)C1CC=C(C)CC1 (stereo not given) | inactive | –

Row | SMILES | Potency | activity change, negative = cytotoxicity
21 | Cc1ccc2c(n1)Oc1ccc(C(C)C(=O)OCC(=O)N(C)C)cc1C2 (stereo not given) | – | -11.8% (inactive)
22 | COc1cc([C@@H]2c3cc4c(cc3[C@H](O)[C@H]3COC(=O)[C@H]23)OCO4)cc(OC)c1OC | 29.8 nM (active) and 21.7 nM (active) | –
23 | OCCO | inactive | –
24 | O=C1c2cccc(O)c2C(=O)c2c(O)cccc21 | – | -1.4% [at 95.1 µM] (inactive)
25 | CC(C)(C)NC(=O)[C@H]1CC[C@H]2[C@@H]3CC[C@H]4NC(=O)C=C[C@]4(C)[C@H]3CC[C@]12C | inactive and 68.6 µM (active) | –
26 | CC(C)CC(C)(O)C#CC(C)(O)CC(C)C (stereo not given) | 54.5 µM (active) | –
27 | Cn1cnc([N+](=O)[O-])c1Sc1ncnc2nc[nH]c12 | – | 0.386% (inactive)
28 | c1ccc2cc(Nc3ccc(Nc4ccc5ccccc5c4)cc3)ccc2c1 | inactive | –
29 | Cc1ccc(C)c(O)c1C | inactive | –
30 | O=[N+]([O-])c1ccc2c(c1)Cc1ccccc1-2 | – | -1.46% (inactive)
31 | CC(=O)Oc1ccccc1C(=O)Nc1ncc([N+](=O)[O-])s1 | 13.3 µM (active) | –
32 | C=CC(C)(CCC=C(C)C)OC(C)=O (stereo not given) | – | 9.84% (inactive)
33 | CC(C(=O)O)c1cccc(C(=O)c2ccccc2)c1 (stereo not given) | inactive | –
34 | CCCCC(CC)COP(=O)(OCC(CC)CCCC)OCC(CC)CCCC (stereo not given) | inactive | –
35 | CC1=CC2C3CC(C=C3C)C2C1 (stereo not given) | inactive and 30.6 µM (active) | –
36 | Nc1ccc(Cl)cc1Cl | inactive | –
37 | OC1CCCCCCCCCCC1 | inactive | –
38 | S=C(NC1CCCCC1)NC1CCCCC1 | inactive and 61.1 µM (active) | –
39 | O=Cc1ccccc1O | inactive | –
40 | Clc1nc(Cl)c(Cl)c(Cl)c1Cl | inactive | –
